High-throughput results from PubChem BioAssay.
Beta2AR agonist: beta2AR agonists driving receptor internalization, primary screen, cell-based, FAP fluorogen, flow cytometry; AID 504454, 2011; 340,000 tested, 0.43% active; response, % (concentration not given with the values); Am2.2-beta2AR cells; Beta-2 adrenergic receptor (Homo sapiens), P07550;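 active = response above a set limit, near 3 SD of response in nonfluorescent compounds, cut at about 42% in these data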
Target sequence (P07550 whole entry, looked up): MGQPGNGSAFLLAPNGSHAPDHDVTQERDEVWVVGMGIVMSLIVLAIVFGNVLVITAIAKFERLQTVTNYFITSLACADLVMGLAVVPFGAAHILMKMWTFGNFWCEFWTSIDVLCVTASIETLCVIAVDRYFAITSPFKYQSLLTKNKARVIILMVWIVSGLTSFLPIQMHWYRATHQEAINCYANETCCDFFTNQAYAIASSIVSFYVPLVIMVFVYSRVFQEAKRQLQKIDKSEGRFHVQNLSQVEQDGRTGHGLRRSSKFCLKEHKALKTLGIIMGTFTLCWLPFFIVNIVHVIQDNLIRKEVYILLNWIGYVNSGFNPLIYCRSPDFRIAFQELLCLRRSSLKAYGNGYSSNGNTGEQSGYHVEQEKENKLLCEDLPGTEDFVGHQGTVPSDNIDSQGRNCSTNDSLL
dFosB act-1: activators of delta FosB homodimer, primary screen, biochemical, fluorescence polarization, TAMRA-CDK5 oligo, single point. AID 493131, 2011. 340,000 tested, 0.99% active. activation, % at 25 µM. purified delta FosB; percent of positive-control signal above neutral wells;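 active = mean activation above about 17%, with every replicate also reaching it, limit read from the data, passing the limit was not always enough; inconclusive = only one of the two conditions met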
Dyrk1A ADPGlo: rat Dyrk1A kinase inhibitors, primary screen, biochemical, single point, plate reader. 310,000 tested, 0.43% active. inhibition, % at 12.5 µM. ADP-Glo luminescence, NFATc1 peptide. Dual specificity tyrosine-phosphorylation-regulated kinase 1A (Rattus norvegicus), Q63470; in the data active = inhibition above about 50%
A1 inh: caspase 3/7 activation in MEF A1-2A-BIM cells, primary screen, A1 inhibitor project, cell-based, luminescence, HTS. Caspase-Glo 3/7 luminescence, 3 h; percent of clofoctol response, vehicle zero. caspase activation, % (concentration not given with the values). 330,000 tested, 0.066% active;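 active = over half of replicate activation scores above 10%, or exactly half above 10 with the replicate mean above 10; inconclusive = replicate mean below 10 yet half the replicates above 10; inactive = over half of replicates below 10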
dFosB act-2: activators of mouse delta FosB DNA binding, confirmation, biochemical, fluorescence polarization, TAMRA-CDK5 oligo, cherry-picked samples; shares compounds with dFosB act-1; purified delta FosB; normalised: neutral wells 0, positive control 100; 2,400 tested, under 10 active; activation, % at 24.9 µM; AID 588690, 2011;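 active = highest replicate activation at or above 34% and every replicate reaching that threshold; inconclusive = meets only one of the two criteria; inactive = meets neither criterion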;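 note: higher polarization means more probe DNA bound by delta FosB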
Numbers stand for hits; 0 = inactive; ? = inconclusive; - = no result shown. Shown are actives, neighbours in structure and some others; about 1.6% of the full set was active somewhere.

SMILES	Beta2AR agonist	dFosB act-1	Dyrk1A ADPGlo	A1 inh	dFosB act-2
Cc1csc(NC(=O)c2cc3c(s2)-c2ccccc2OC3)n1	0	35	0	0	0
COc1ccccc1-n1nc(C(=O)Nc2ccc3c(c2)OCO3)c2ccccc2c1=O	0	24	0	0	0
CCOc1ccc(N2CC(C(=O)Nc3cc(S(=O)(=O)N4CCCCC4)ccc3C)CC2=O)cc1 (stereo not drawn)	0	0	-	0	-
CN(CCCCCCCCCCN(C)C(=O)Oc1cccc([N+](C)(C)C)c1)C(=O)Oc1cccc([N+](C)(C)C)c1	0	0	0	-	-
CCc1ccc(NC(=O)C2CCCN(S(=O)(=O)c3ccc4[nH]c(=O)ccc4c3)C2)cc1 (stereo not drawn)	0	29.3	0	0	0
N#C/C(=C/c1ccc(CNC(=O)C(=O)Nc2cc(Cl)cc(Cl)c2)o1)C(=O)NCc1cccnc1	0	52.5	0	0	0
Cc1ccc(N(CC(=O)NCc2ccccc2)C(=O)CCC(=O)Nc2ccccn2)cc1	0	0	0	0	-
COc1ccc(-c2noc(Cn3cc(S(=O)(=O)N4CCCC4)ccc3=O)n2)cc1	0	0	0	0	-
Cc1cc(-c2nc3ncccc3o2)ccc1NC(=S)NC(=O)c1ccco1	0	25	0	0	0
Cc1ccc(-c2cc(-c3ccccc3C)[nH]n2)c(O)c1	0	0	0	0	-
Cc1ccccc1-c1cccc([C@@H]2C[C@H]3[C@H](CON3C)CN2C(=O)CCc2ccccc2)c1	0	0	-	-	-
COc1cc(/C=C/c2nc(-c3ccccc3O)n[nH]2)cc(OC)c1OC	0	?	0	0	-
COc1ccc(-n2nnnc2SCC(=O)c2ccc3c(c2)OCCO3)cc1	0	23	0	0	0
Cc1cccc(NC(=O)Cn2c(C)c(C#N)c3ccccc32)c1C	0	32	0	0	0
COc1cccc(/C=N/NC(=O)CCn2c3ccccc3c3ccccc32)c1	0	23.7	0	0	0
CN(C)CCNC(=O)c1ccccc1-c1cc2ccccc2c(=O)o1	0	0	0	0	-
COC(=O)c1sccc1NC(=O)CNC(=O)c1ccccc1	0	0	-	0	-
CC(C)N(C(=O)CSc1nnc(C2CC2)n1C1CC1)c1ccccc1	0	0	0	-	-
CCCSc1nc2c(cnn2-c2ccc(F)cc2)c(=O)[nH]1	0	48	0	0	0
CCN(CC(=O)NCc1ccc(Cl)cc1)C(=O)CSc1ccc(Br)cc1	0	0	0	0	-
NC(=O)CC(NC(=O)c1ccc(Br)cc1)c1ccc(N2CCN(c3ccccc3)CC2)c([N+](=O)[O-])c1 (stereo not drawn)	0	0	0	0	-
COc1ccc(-c2nc(Cn3c(SCc4ccc(C)cc4)nc4ccncc43)c(C)o2)cc1OC	0	39	0	0	0
CC(=O)Nc1ccc(NC(=O)COC(=O)c2ccc(S(=O)(=O)N(C)c3ccccc3)cc2)cc1	0	38	0	-	0
O=C1OCCC1=Cc1ccccc1	0	0	0	-	-
CSc1nc(N)nc2c1ncn2CC(=O)N1CCN(Cc2c(C)cc(C)cc2C)CC1	0	0	0	0	-
SMILES	Beta2AR agonist	dFosB act-1	Dyrk1A ADPGlo	A1 inh	dFosB act-2
Cc1ccc(-c2nnc(SCC(=O)NCCN3C(=O)CSC3=O)n2C)cc1	0	0	-	0	-
Cc1cc(NC(=O)CSc2nnc(COc3cccc(C)c3C)n2C)no1	0	21	0	0	0
COc1ccc(NC(=O)c2cc3ccccc3cc2O)cc1	0	0	0	0	-
Cc1cc(C)c(NC(=O)Cn2c(=O)n(Cc3ccco3)c(=O)c3ccccc32)c(C)c1	0	63.6	0	0	0
O=C(COC(=O)c1ccc(S(=O)(=O)N2CCCCC2)cc1)Nc1ccccc1	0	21	-	0	0
CC(=O)NC(=O)c1ccc(-c2ccc(Cl)cc2)o1	0	26	0	0	0
Cc1ccc(OCC(=O)NNC(=O)CCC(=O)NCc2ccccc2)cc1	0	0	0	0	-
CCc1ccc(NC(=O)NNC(=O)c2cc3ccccc3cc2O)cc1	0	39	0	0	0
O=C(C[C@H]1C/C=C\C[C@@H](Cc2ccc(F)cc2)C(=O)O[C@@H](c2ccccc2)CNC1=O)N[C@@H](CO)Cc1ccccc1	0	49	0	0	0
Cc1cccc(C(=O)N2CCc3cc(-c4nc(NC(=O)CN5CCCC5)sc4C)ccc32)c1	0	0	0	0	-
CCN1CCN(CCNC(=O)c2ccc(/C=C3/Sc4ccccc4N(Cc4ccccc4C)C3=O)cc2)CC1	0	0	0	-	-
Cc1cc(C)cc(NC(=O)C2CCN(S(=O)(=O)c3ccc4[nH]c(=O)ccc4c3)CC2)c1	0	46.3	0	-	0
Cc1ccc(S(=O)(=O)CC(=O)N(CCCN2CCOCC2)c2nc3c(F)cccc3s2)cc1	0	0	0	0	-
Cc1ccc(-c2cc(C(=O)Nc3ccc(S(=O)(=O)N4CC(C)OC(C)C4)cc3)[nH]n2)c(O)c1 (stereo not drawn)	0	42.1	0	0	0
Nc1nonc1-n1nnc(C(=O)N/N=C/c2ccccc2Cl)c1-c1ccc2c(c1)OCO2	0	25	0	0	0
COc1cccc(NC(=O)CC2Oc3ccccc3NC2=O)c1 (stereo not drawn)	0	0	0	0	-
Cc1ccc2c(c1)NC(=O)c1cc([N+](=O)[O-])ccc1O2	0	31	0	0	0
CCNC(=S)N/N=C(\C)c1ccc(Cl)s1	0	0	0	0	-
Cn1c(=O)c(=O)n(C)c2cc(S(=O)(=O)CCC(=O)Nc3cccc(C(F)(F)F)c3)ccc21	0	21	-	0	0
Nc1ncnc(N2CCc3ccccc32)c1[N+](=O)[O-]	0	0	-	0	-
O=C(NCc1cccc(Cl)c1)N1CCN(S(=O)(=O)c2ccccc2F)CC1	0	0	0	0	-
Cc1ccc(SCc2c(C(=O)N/N=C/c3ccc4c(c3)OCO4)nnn2-c2nonc2N)cc1	0	52	0	0	0
OC[C@@H]1CC[C@@H](Cc2ccc(-c3ccccc3)cc2)O1	0	0	0	-	-
Cc1ccc(-n2nnnc2SCC(=O)Nc2ccc3c(c2)COC3=O)cc1C	0	54	0	0	0
Cc1c(Cc2ccc3c(c2)OCO3)sc(NC(=O)c2ccccc2)c1C(N)=O	0	39	0	0	0
COc1ccc(OC)c(NC(=O)CSc2nnnn2-c2ccc3c(c2)OCO3)c1	0	0	-	0	-
Nc1nonc1-c1nc2ccccc2n1CC(=O)Nc1ccccc1	0	33	0	0	0
N#Cc1ccc(-c2ccc(F)cc2)nc1SCC(=O)Nc1sc2c(c1C#N)CCC2	0	37	0	0	0
N#C/C(=C/C1=C(N2CCOCC2)C(=C/c2ccc(Cl)cc2Cl)/CC1)C(=O)Nc1ccccc1F	0	0	0	-	-
